Assay results reported in PubChem BioAssay (EPA / NIEHS).
Values joined by “and” are separate entries in the source; they are usually repeats but may differ in a detail not shown here. Identical values can stand only once. Records with an inconclusive call do not appear. The source holds several records for some structures; these can differ, active in one and inactive in another. Active and inactive are the calls of the source. How the source made its calls, unless noted: active means hit-call score of the fitted dose curve at least 0.9, where 1 is the maximum; inactive means score below 0.9.

Key:
[1] = read-out: Monokine induced gamma interferon (MIG), CXCL9 (gene 4283); assay: BSK_SAg_MIG: BioMAP Diversity Plus: SAg Assay for Monokine induced gamma interferon (MIG) Biomarker Activity (AID 2283092); conditions: primary human HUVEC with PBMC; actives raise or lower the signal
Method in brief: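 ELISA readout of MIG/CXCL9; primary human umbilical vein endothelial cells co-cultured with peripheral blood mononuclear cells; 24 h post-dose; gain/loss fit vs DMSO baseline.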

[2] = BSK_SAg_PBMCCytotoxicity: PBMC Cytotoxicity Assessment in the BioMAP Diversity Plus: SAg Assay (AID 2283093); conditions: primary human HUVEC with PBMC;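 further: PBMC viability measured as Alamar Blue reduction fluorescence at 546/580 nm; fitted both ways against DMSO so a hit may be loss or gain of signal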;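 on AC50: PBMC superantigen activated with SEB plus TSST-1 one hour after compound addition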
Method in brief: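 Compound added to 75,000 PBMC/well for 1 h; SEB and TSST-1 then added at 20 ng/mL final each; 90 h incubation; Alamar Blue 6 h; read 546/580 nm ex/em. Activity fitted bidirectionally relative to DMSO baseline.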

[3] = read-out: Interleukin-8 (IL8), CXCL8 (gene 3576); assay: BSK_SAg_IL8: BioMAP Diversity Plus: SAg Assay for Interleukin-8 (IL8) Biomarker Activity (AID 2283094); conditions: primary human HUVEC with PBMC; actives raise or lower the signal
Method in brief: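 ELISA read-out of IL-8 in a primary human vascular co-culture (umbilical vein endothelium plus PBMC), taken 24 h after compound addition. Values derive from bidirectional fits against DMSO negative controls.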

[4] = BSK_SAg_Proliferation: Cell Proliferation Assessment in the BioMAP Diversity Plus: SAg Assay (AID 2283095); conditions: primary human HUVEC with PBMC;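 further: relative cell number as total protein by SRB absorbance in sub-confluent culture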
Method in brief: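 Cells (endothelium plus PBMC, human primary) were dosed with chemical, cultured 96 h, fixed in 10% TCA and stained with 0.1% SRB. Absorbance at 560 nm gave relative protein, fitted bidirectionally relative to DMSO.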

[5] = BSK_SAg_SRB: Viability Assessment in the BioMAP Diversity Plus: SAg Assay (AID 2283096); conditions: primary human HUVEC with PBMC;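 further: cells read one day after compound addition; hits may be either gain or loss of signal compared with DMSO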
Method in brief: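 Total protein by sulforhodamine B staining, 24 h after dosing, in HUVEC–PBMC co-culture; DMSO-referenced bidirectional fitting.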

[6] = target: human CYP19A1, CYP19A1 (gene 1588) (UniProt P11511); assay: NVS_ADME_hCYP19A1: NovaScreen (NVS) CYP450-related Enzyme Activity (ADME) Assay for human CYP19A1 (AID 2283098; active means hit-call score of the fitted dose curve at least 0.9, where 1 is the maximum;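 on AC50: potency for inhibitors seen as loss of fluorescent enzyme signal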)
Method in brief: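 Biochem, cell-free; recombinant enzyme + specific substrate; fluorescence intensity at 0.5 h post-dose; 10 uM duplicate primary, conc. series for actives; acetonitrile = negative control/baseline; positive and negative controls on every plate.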

[7] = target: Cytochrome P450 2C19 (Homo sapiens) (UniProt P33261); assay: NVS_ADME_hCYP2C19: NovaScreen (NVS) CYP450-related Enzyme Activity (ADME) Assay for human CYP2C19 (AID 2283113; active means hit-call score of the fitted dose curve at least 0.9, where 1 is the maximum;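 further: potency for inhibition seen as loss of fluorescent signal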)
Method in brief: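 Biochemical CYP2C19 inhibition screen: insect-cell recombinant protein plus fluorescent substrate, 1 h, fluorescence intensity. Acetonitrile defined baseline activity. Single 10 uM concentration in duplicate, with concentration-response follow-up for actives.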

[8] = target: human CYP1A1, CYP1A1 (gene 1543) (UniProt P04798); assay: NVS_ADME_hCYP1A1: NovaScreen (NVS) CYP450-related Enzyme Activity (ADME) Assay for human CYP1A1 (AID 2283100; active means hit-call score of the fitted dose curve at least 0.9, where 1 is the maximum)
Method in brief: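 Inhibition of recombinant CYP1A1 turnover was assessed fluorometrically in a biochemical format 1 h after compound exposure. Testing began at 10 uM in duplicate and progressed to concentration series reaching 20 uM, with on-plate positive and negative controls.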

[9] = target: human CYP2C9, CYP2C9 (gene 1559) (UniProt P11712); assay: NVS_ADME_hCYP2C9: NovaScreen (NVS) CYP450-related Enzyme Activity (ADME) Assay for human CYP2C9 (AID 2283108; active means hit-call score of the fitted dose curve at least 0.9, where 1 is the maximum)
Method in brief: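 Fluorescence readout of CYP2C9 activity (SF9-expressed human enzyme) at 0.75 h. The primary screen used 10 uM in duplicate, with concentration-response follow-up for actives; acetonitrile was the negative control.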

[10] = target: human CYP2A6, CYP2A6 (gene 1548) (UniProt P11509); assay: NVS_ADME_hCYP2A6: NovaScreen (NVS) CYP450-related Enzyme Activity (ADME) Assay for human CYP2A6 (AID 2283099; active means hit-call score of the fitted dose curve at least 0.9, where 1 is the maximum)
Method in brief: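 Loss of fluorescence signal relative to acetonitrile vehicle reported CYP2A6 inhibition in a cell-free system using insect-cell-derived enzyme. Readings were taken at 0.5 h; top concentration in follow-up dose series was 20 uM.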

[11] = target: Cytochrome P450 3A4 (Homo sapiens) (UniProt P08684); assay: NVS_ADME_hCYP3A4: NovaScreen (NVS) CYP450-related Enzyme Activity (ADME) Assay for human CYP3A4 (AID 2283110; active means hit-call score of the fitted dose curve at least 0.9, where 1 is the maximum)
Method in brief: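 Compounds were first screened in duplicate at 10 uM against recombinant CYP3A4 produced in insect cells, then actives were run in concentration series. Enzyme activity was measured by fluorescence after 0.33 hour, with acetonitrile as baseline.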

[12] = target: rat CYP2A1, Cyp2a1 (gene 24894) (UniProt P11711); assay: NVS_ADME_rCYP2A1: NovaScreen (NVS) CYP450-related Enzyme Activity (ADME) Assay for rat CYP2A1 (AID 2283114)
Method in brief: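 Recombinant rat CYP2A1, cell-free, fluorogenic substrate turnover read by fluorescence intensity 0.75 h after dosing. Primary screen at 10 uM in duplicate; actives rerun as concentration-response up to 20 uM; loss of signal versus acetonitrile control.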

[13] = target: rat CYP2A2, Cyp2a2 (gene 24895) (UniProt P15149); assay: NVS_ADME_rCYP2A2: NovaScreen (NVS) CYP450-related Enzyme Activity (ADME) Assay for rat CYP2A2 (AID 2283116; active means hit-call score of the fitted dose curve at least 0.9, where 1 is the maximum)
Method in brief: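 Cell-free recombinant rat CYP2A2 activity with fluorogenic substrate, fluorescence read 0.2 h after dosing. Chemicals screened at 10 uM in duplicate, hits then run in concentration-response up to 20 uM; signal loss versus acetonitrile baseline.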

[14] = target: human CYP2B6, CYP2B6 (gene 1555) (UniProt P20813); assay: NVS_ADME_hCYP2B6: NovaScreen (NVS) CYP450-related Enzyme Activity (ADME) Assay for human CYP2B6 (AID 2283101; active means hit-call score of the fitted dose curve at least 0.9, where 1 is the maximum)
Method in brief: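 Fluorescence-based enzyme activity of recombinant human CYP2B6, measured 1 h post-dose against acetonitrile vehicle baseline. Screened at a single concentration of 10 uM in duplicate before concentration-response follow-up.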

[15] = target: human CYP2J2, CYP2J2 (gene 1573) (UniProt P51589); assay: NVS_ADME_hCYP2J2: NovaScreen (NVS) CYP450-related Enzyme Activity (ADME) Assay for human CYP2J2 (AID 2283106; active means hit-call score of the fitted dose curve at least 0.9, where 1 is the maximum)
Method in brief: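 Cell-free assay of recombinant CYP2J2 with a fluorogenic substrate, read 1 h after dosing; loss of signal versus acetonitrile. Primary screen at 10 uM in duplicate, then concentration-response up to 20 uM for chemicals passing threshold (e.g., 30% inhibition).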

Chain of rat CYP2A1, Cyp2a1 (gene 24894) (P11711 whole entry, looked up): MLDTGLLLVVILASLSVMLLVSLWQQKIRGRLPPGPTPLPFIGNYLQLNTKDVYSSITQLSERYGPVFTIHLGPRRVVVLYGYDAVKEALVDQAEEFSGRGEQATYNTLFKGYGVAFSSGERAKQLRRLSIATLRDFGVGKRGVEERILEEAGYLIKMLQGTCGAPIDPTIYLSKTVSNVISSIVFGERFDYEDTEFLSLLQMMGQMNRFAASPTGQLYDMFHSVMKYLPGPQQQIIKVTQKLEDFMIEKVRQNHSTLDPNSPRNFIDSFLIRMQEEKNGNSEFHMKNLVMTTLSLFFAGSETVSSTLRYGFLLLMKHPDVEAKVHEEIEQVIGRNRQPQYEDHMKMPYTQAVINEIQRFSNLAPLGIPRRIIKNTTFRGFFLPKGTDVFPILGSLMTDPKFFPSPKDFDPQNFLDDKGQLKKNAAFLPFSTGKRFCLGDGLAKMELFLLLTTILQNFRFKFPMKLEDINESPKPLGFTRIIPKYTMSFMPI
Chain of human CYP19A1, CYP19A1 (gene 1588) (P11511 whole entry, looked up): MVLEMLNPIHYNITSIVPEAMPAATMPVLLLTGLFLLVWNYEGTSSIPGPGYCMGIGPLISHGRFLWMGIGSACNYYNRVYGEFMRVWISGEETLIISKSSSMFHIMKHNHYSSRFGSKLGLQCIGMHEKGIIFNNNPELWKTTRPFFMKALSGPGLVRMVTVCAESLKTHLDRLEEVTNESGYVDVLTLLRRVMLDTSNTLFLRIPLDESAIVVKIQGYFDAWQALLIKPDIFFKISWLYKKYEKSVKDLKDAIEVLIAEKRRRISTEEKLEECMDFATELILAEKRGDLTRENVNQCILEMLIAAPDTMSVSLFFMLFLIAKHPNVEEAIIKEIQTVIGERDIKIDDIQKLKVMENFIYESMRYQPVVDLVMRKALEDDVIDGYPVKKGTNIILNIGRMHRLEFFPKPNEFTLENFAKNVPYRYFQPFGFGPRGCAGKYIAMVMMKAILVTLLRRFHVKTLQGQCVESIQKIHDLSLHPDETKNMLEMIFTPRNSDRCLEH
Chain of human CYP1A1, CYP1A1 (gene 1543) (P04798 whole entry, looked up): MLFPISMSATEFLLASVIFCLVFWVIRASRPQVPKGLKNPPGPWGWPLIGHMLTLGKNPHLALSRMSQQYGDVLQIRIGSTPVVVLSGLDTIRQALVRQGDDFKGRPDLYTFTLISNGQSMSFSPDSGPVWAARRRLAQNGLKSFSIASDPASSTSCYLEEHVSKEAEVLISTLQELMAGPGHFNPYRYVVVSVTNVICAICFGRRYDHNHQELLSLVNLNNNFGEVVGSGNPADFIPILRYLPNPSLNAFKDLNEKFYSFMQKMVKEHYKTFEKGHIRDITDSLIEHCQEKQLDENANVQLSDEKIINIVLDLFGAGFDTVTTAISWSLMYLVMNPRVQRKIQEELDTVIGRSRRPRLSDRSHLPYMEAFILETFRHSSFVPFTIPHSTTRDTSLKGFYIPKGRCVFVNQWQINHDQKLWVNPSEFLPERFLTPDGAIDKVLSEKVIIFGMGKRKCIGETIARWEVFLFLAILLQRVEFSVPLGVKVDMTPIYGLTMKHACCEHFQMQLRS
Chain of human CYP2C9, CYP2C9 (gene 1559) (P11712 whole entry, looked up): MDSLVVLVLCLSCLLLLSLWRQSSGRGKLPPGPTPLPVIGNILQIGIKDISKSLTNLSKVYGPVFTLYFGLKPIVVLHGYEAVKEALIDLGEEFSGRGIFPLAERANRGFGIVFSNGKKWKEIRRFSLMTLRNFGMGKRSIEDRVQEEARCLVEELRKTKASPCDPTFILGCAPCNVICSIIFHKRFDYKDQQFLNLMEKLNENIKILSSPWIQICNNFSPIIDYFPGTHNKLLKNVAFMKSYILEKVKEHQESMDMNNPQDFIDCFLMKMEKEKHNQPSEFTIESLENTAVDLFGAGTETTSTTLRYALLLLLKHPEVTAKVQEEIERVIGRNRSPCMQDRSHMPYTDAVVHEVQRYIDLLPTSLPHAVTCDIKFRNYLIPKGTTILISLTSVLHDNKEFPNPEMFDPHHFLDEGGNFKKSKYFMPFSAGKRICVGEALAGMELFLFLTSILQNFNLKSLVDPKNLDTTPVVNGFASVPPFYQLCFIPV
Chain of Cytochrome P450 3A4 (Homo sapiens) (P08684 whole entry, looked up): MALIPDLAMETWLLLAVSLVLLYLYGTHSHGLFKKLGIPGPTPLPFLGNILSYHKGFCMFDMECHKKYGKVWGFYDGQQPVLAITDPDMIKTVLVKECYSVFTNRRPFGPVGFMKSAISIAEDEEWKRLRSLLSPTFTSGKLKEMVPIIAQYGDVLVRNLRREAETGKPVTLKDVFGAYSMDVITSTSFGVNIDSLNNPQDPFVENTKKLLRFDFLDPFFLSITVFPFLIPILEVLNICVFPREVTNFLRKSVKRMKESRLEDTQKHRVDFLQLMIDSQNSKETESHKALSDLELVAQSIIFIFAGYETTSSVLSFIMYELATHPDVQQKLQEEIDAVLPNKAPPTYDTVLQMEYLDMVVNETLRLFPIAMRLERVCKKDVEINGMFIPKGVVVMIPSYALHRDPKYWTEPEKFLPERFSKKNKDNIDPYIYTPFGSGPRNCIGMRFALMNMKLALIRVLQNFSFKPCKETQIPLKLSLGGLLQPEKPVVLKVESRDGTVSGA
Chain of rat CYP2A2, Cyp2a2 (gene 24895) (P15149 whole entry, looked up): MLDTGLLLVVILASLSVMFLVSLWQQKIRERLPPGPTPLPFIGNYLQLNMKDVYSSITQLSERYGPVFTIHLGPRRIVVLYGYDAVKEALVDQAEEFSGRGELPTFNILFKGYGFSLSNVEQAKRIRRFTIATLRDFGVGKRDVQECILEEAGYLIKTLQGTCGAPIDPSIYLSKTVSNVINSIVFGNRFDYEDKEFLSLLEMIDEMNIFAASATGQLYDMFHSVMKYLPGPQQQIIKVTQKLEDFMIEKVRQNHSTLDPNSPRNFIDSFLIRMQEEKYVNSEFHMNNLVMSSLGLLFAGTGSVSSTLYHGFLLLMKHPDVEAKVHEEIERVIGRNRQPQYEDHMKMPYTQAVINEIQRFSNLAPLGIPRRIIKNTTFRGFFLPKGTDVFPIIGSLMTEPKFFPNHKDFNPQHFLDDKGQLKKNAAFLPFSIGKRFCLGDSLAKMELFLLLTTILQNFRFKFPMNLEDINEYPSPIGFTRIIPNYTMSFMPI
Chain of human CYP2A6, CYP2A6 (gene 1548) (P11509 whole entry, looked up): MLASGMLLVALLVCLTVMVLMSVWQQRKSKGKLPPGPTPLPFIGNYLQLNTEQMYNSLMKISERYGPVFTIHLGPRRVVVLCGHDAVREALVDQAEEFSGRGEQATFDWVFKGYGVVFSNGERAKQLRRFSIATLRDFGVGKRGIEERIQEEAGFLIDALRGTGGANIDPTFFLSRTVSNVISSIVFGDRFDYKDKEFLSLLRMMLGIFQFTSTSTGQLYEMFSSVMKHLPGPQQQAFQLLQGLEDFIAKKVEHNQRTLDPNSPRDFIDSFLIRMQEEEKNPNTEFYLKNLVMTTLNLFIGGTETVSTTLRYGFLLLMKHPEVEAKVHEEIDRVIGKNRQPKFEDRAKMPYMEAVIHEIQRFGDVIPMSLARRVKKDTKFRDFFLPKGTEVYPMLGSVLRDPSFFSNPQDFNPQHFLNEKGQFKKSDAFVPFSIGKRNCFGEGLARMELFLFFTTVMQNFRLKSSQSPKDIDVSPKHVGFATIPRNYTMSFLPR
Chain of human CYP2J2, CYP2J2 (gene 1573) (P51589 whole entry, looked up): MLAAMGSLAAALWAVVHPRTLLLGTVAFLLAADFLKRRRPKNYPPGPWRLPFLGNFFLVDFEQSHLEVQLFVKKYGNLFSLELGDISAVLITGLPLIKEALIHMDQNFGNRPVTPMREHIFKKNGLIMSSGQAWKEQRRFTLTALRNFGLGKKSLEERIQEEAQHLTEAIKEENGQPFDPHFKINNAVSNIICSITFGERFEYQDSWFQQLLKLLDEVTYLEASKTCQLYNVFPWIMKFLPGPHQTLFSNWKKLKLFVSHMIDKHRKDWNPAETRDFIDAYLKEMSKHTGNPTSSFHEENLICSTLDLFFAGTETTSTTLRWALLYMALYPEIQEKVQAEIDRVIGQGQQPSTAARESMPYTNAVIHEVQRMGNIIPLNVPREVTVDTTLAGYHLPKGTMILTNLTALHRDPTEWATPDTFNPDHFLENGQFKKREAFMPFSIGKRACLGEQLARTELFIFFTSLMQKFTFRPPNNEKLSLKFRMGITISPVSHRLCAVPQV
Chain of human CYP2B6, CYP2B6 (gene 1555) (P20813 whole entry, looked up): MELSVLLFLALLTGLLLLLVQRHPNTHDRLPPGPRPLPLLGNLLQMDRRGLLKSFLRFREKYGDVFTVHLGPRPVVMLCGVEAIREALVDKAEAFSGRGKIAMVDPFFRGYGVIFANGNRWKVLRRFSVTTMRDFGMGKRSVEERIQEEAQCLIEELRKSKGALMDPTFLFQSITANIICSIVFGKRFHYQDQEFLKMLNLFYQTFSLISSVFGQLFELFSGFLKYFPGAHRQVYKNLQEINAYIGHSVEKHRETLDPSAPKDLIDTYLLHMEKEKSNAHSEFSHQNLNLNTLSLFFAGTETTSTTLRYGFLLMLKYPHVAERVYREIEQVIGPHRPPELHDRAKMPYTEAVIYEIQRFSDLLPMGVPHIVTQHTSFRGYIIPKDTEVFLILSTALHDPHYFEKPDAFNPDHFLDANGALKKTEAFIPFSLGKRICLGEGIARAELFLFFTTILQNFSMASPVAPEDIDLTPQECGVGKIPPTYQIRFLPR

For `COP(=O)(OC)OC=C(Cl)Cl`, the outcome [1] was “inactive”, the outcome [2] was “inactive” and the outcome [3] was “inactive”. For the same compound, the AC50 [4] was 20 µM (active), the outcome [5] was “inactive” and the outcome [6] was “inactive”.
In the case of `O=C(O)COc1ccc(Cl)cc1Cl`, the outcome [1] was “inactive”, the outcome [2] was “inactive” and the outcome [3] was “inactive”. For the same compound, the outcome [4] was “inactive”, the outcome [5] was “inactive” and the AC50 [7] was 10 µM (active).
With `CCS(=O)(=O)c1cccnc1S(=O)(=O)NC(=O)Nc1nc(OC)cc(OC)n1` the outcome [1] was “inactive”, the outcome [3] was “inactive” and the outcome [4] was “inactive”. The outcome [5] was “inactive”.
For `O=[N+]([O-])c1c(Cl)c(Cl)c(Cl)c(Cl)c1Cl`, the outcome [1] was “inactive”, the outcome [2] was “inactive” and the outcome [3] was “inactive”. The AC50 [4] was 31.2 µM (active), the outcome [5] was “inactive” and the outcome [6] was “inactive”. For the same compound, the outcome [8] was “inactive”.
For `COc1cc(OC)nc(NC(=O)NS(=O)(=O)c2cc(NC=O)ccc2C(=O)N(C)C)n1`, the outcome [1] was “inactive”, the outcome [3] was “inactive” and the outcome [4] was “inactive”. The outcome [5] was “inactive”.
In the case of `CCc1ccc(C(=O)NN(C(=O)c2cc(C)cc(C)c2)C(C)(C)C)cc1`, the outcome [1] was “inactive”, the AC50 [3] was 11.3 µM (active) and the AC50 [4] was 17.7 µM (active). For the same compound, the outcome [5] was “inactive”.
In the case of `N#CN`, the outcome [1] was “inactive”, the outcome [3] was “inactive” and the outcome [4] was “inactive”. For the same compound, the outcome [5] was “inactive”.
With `CC1(C)C(C=C(Cl)Cl)C1C(=O)OC(C#N)c1ccc(F)c(Oc2ccccc2)c1` (stereo unspecified) the outcome [1] was “inactive”, the outcome [2] was “inactive” and the outcome [3] was “inactive”. For the same compound, the AC50 [4] was 29.9 µM (active), the AC50 [5] was 14.2 µM (active) and the outcome [6] was “inactive”. For the same compound, the AC50 [9] was 10 µM (active) and the AC50 [7] was 13.5 µM (active).
In the case of `CCCN(CCC)c1c([N+](=O)[O-])cc(C(F)(F)F)cc1[N+](=O)[O-]`, the outcome [1] was “inactive”, the AC50 [2] was 15 µM (active) and the AC50 [3] was 24.9 µM (active). For the same compound, the AC50 [4] was 24.4 µM (active), the AC50 [5] was 20 µM (active) and the outcome [6] was “inactive”.
With `CC(C)(C)C(O)C(Oc1ccc(Cl)cc1)n1cncn1` (stereo unspecified) the outcome [1] was “inactive”, the AC50 [3] was 10.6 µM (active) and the outcome [3] was “inactive”. The AC50 [4] was 15 µM (active), the outcome [4] was “inactive” and the outcome [5] was “inactive”. For the same compound, the AC50 [6] was 7.34 µM (active) and 2.41 µM (active), the outcome [10] was “inactive” and the AC50 [8] was 7.11 µM (active). The outcome [8] was “inactive”, the AC50 [9] was 5.02 µM (active) and 7.84 µM (active) and the outcome [9] was “inactive”. For the same compound, the outcome [11] was “inactive”, the AC50 [7] was 1.29 µM (active) and 1.71 µM (active) and 1.18 µM (active) and the AC50 [12] was 3.66 µM (active). For the same compound, the AC50 [13] was 0.32 µM (active).
In the case of `O=C(O)CCCOc1ccc(Cl)cc1Cl`, the outcome [1] was “inactive”, the outcome [2] was “inactive” and the outcome [3] was “inactive”. For the same compound, the outcome [4] was “inactive”, the outcome [5] was “inactive” and the outcome [6] was “inactive”. The AC50 [7] was 12.1 µM (active).
For `CC(C)N(C(=O)COc1nnc(C(F)(F)F)s1)c1ccc(F)cc1`, the outcome [1] was “inactive”, the outcome [3] was “inactive” and the AC50 [4] was 15.8 µM (active). For the same compound, the outcome [5] was “inactive”, the AC50 [7] was 1.05 µM (active) and the AC50 [12] was 10 µM (active).
For `CC(C)(C)C(O)/C(=C\c1ccc(Cl)cc1Cl)n1cncn1` (stereo unspecified), the outcome [1] was “inactive”, the AC50 [3] was 32.2 µM (active) and the AC50 [4] was 29.2 µM (active). For the same compound, the AC50 [5] was 29.9 µM (active), the AC50 [6] was 4.73 µM (active) and the AC50 [8] was 0.705 µM (active). The AC50 [14] was 0.974 µM (active), the AC50 [15] was 2.21 µM (active) and the AC50 [9] was 0.721 µM (active). For the same compound, the AC50 [11] was 1.2 µM (active), the AC50 [7] was 0.00727 µM (active) and the AC50 [12] was 0.477 µM (active). For the same compound, the AC50 [13] was 0.0195 µM (active).
